Nine compounds from PubChem BioAssay (Tox21) can be followed below.

Assay [1] in a line: Human pregnane X receptor (PXR) small molecule agonists, qHTS cell viability counter screen (AID 1346977). Note: nearly all actives have a fitted effect of over 50% in size. The essentials: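 In each well, the PXR reporter HepG2 line was checked for viability: CellTiter-Fluor reagent added 23hr post-dosing, fluorescence read after 1hr incubation at 37C.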
On the technique in general: qHTS replaces the single test concentration by a dilution series.

Assay [2] is described as follows: Caspase-3/7 induction in HepG2 cells by small molecules, qHTS assay (AID 1346978). Note: nearly all actives have a fitted effect of over 15% in size. The essentials: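 Caspase-3/7 induction was measured by Caspase-Glo 3/7 luminescence (30 min, room temperature) after a 17 hr compound exposure of wild-type HepG2 cells seeded at 2,000 per well and pre-incubated 5 hr.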
A short description of assay [3]: Caspase-3/7 induction in HepG2 cells by small molecules, qHTS cell viability counter screen (AID 1346981). Note: series mostly up to about 92 µM; nearly all actives have a fitted effect of over 30% in size. The gist of the method: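 Wild-type HepG2 cells (2,000/well) were allowed to settle for 5 hr at 37 C, 5% CO2, then dosed with compounds in DMSO by pin transfer. After 16 hr at 37 C, CellTiter-Fluor was added and fluorescence read 1 hr later.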
Assay [4] addresses Cytochrome P450 2D6 (Homo sapiens) (UniProt P10635). Description: Cytochrome P450 Family 2 Subfamily D Member 6 (CYP2D6) small molecule antagonists: luciferase reporter qHTS assay (AID 1671196). Note: nearly all actives have a fitted effect of over 50% in size. Note: potency is the fitted concentration of half-maximal effect. The essentials: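 CYP2D6 enzyme–substrate mix was held with compound for 10 min at room temperature, then NADPH regeneration solution was added and the reaction ran 1 h at room temperature. Luciferin product was detected by luminescence after 20 min with detection reagent.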
A general note: Reporter assays use an easily measured gene product as a stand-in for the process of interest.

Assay [5] deals with Cytochrome P450 2C19 (Homo sapiens) (UniProt P33261). Kind of assay: Cytochrome P450 Family 2 Subfamily C Member 19 (CYP2C19) small molecule antagonists: luciferase reporter qHTS assay (AID 1671197). Note: series mostly up to about 120 µM; nearly all actives have a fitted effect of over 65% in size. The gist of the method:
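Luminescent readout of CYP2C19 activity: luciferin product detected 20 min after adding detection reagent. Before that, compound and enzyme-substrate mix preincubated 10 min at room temperature; NADPH-regenerating system started a 1 h, 37C reaction. Ketoconazole as positive control.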

Assay [6] deals with Cytochrome P450 2C9 (Homo sapiens) (UniProt P11712). Description: Cytochrome P450 Family 2 Subfamily C Member 9 (CYP2C9) small molecule antagonists: luciferase reporter qHTS assay (AID 1671198). Note: nearly all actives have a fitted effect of over 50% in size. Note: potency is the fitted concentration of half-maximal effect. The gist of the method:
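Enzyme-substrate mix preincubated with compound 10 min at room temperature; reaction started with NADPH regeneration solution, 1 h 37C. Luminescent luciferin product read after 20 min detection reagent.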

For assay [7], the target named is Cytochrome P450 1A2 (Homo sapiens) (UniProt P05177). Kind of assay: Cytochrome P450 Family 1 Subfamily A Member 2 (CYP1A2) small molecule antagonists: luciferase reporter qHTS assay (AID 1671199). Note: nearly all actives have a fitted effect of over 50% in size. Note: potency is the fitted concentration of half-maximal effect. The gist of the method: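 Human CYP1A2 activity measured with a P450-Glo proluciferin substrate; compounds in DMSO preincubated 10 min at room temperature with enzyme-substrate mix, then NADPH regeneration system added for 1 h. Luciferin detection reagent, 20 min, luminescence read.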
Sequence of Cytochrome P450 1A2 (Homo sapiens) (P05177 whole entry, looked up): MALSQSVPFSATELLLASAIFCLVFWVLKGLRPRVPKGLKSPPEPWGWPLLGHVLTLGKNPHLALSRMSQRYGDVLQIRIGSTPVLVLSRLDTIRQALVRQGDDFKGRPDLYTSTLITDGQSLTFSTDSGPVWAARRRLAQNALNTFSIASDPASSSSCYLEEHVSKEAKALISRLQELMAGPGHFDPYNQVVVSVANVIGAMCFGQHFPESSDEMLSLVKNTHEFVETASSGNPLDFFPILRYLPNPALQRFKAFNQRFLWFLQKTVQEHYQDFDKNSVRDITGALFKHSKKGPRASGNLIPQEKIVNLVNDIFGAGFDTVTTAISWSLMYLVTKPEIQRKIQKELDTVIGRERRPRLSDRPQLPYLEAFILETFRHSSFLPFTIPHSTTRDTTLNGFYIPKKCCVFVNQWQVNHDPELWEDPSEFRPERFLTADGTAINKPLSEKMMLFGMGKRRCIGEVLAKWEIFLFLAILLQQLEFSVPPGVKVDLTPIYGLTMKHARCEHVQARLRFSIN

The target in assay [8] is Voltage-gated inwardly rectifying potassium channel KCNH2 (Homo sapiens) (UniProt Q12809). Kind of assay: Human Ether-a-go-go-Related Gene (hERG) channel small molecule antagonists: fluorescence cell-based qHTS assay (AID 1671200). The essentials:
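In this thallium-flux screen, overnight-cultured U2OS cells bearing the channel are dye-loaded in darkness for an hour, rested 10 min at room temperature, and then monitored kinetically at 480/540 nm for two minutes post-stimulus.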

Assay [9] concerns the target Cytochrome P450 3A4 (Homo sapiens) (UniProt P08684). Kind of assay: Cytochrome P450 Family 3 Subfamily A Member 4 (CYP3A4) small molecule antagonists: luciferase reporter qHTS assay (AID 1671201). The gist of the method:
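CYP3A4 activity was followed with a P450-Glo proluciferin substrate. Test compounds in DMSO were preincubated 10 min; NADPH regeneration then ran 1 h, and light output was read 20 min after detection reagent.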

Assay [10] in a line: Caspase-3/7 induction in CHO-K1 cells by small molecules, qHTS assay (AID 1346980). Note: nearly all actives have a fitted effect of over 15% in size. The gist of the method: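 Luminescent Caspase-Glo 3/7 read (30min, room temperature) quantified apoptosis induction. Cells were wild-type CHO-K1, treated with compound for 17hr at 37 C and 5% CO2.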
For assay [11], the target named is Nuclear receptor subfamily 1 group I member 2 (Homo sapiens) (UniProt O75469). Kind of assay: Human pregnane X receptor (PXR) small molecule agonists, qHTS assay (AID 1346982). Note: nearly all actives have a fitted effect of over 35% in size. The essentials: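 PXR-Luc HepG2 cells (CYP3A4 promoter-driven luciferase) were seeded in medium with 5% charcoal-stripped FBS, left 5 hr at 37 C, then exposed to compounds in DMSO for 24 hr. Luminescence was read after ONE-Glo addition.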
Sequence of Nuclear receptor subfamily 1 group I member 2 (Homo sapiens) (O75469 whole entry, looked up): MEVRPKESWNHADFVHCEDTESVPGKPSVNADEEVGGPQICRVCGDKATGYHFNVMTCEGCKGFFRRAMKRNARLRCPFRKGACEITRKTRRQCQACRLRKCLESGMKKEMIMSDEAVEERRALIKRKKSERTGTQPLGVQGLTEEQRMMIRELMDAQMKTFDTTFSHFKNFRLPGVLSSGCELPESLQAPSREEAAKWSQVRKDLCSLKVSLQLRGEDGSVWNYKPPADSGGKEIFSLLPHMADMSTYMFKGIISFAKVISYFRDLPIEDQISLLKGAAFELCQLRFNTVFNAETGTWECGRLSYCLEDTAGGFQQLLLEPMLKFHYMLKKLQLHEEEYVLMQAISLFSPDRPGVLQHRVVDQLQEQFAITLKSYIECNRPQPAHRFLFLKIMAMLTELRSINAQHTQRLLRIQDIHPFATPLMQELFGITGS

Assay [12] has the same target. Description: CYP3A4 induction through human pregnane X receptor (PXR) by small molecules, qHTS assay (AID 1346984). Note: nearly all actives have a fitted effect of over 40% in size. The essentials: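 DPX-2 cells (HepG2 co-transfected with PXR and CYP3A4 promoter-luciferase) treated with compounds 24 h at 37C; luciferin-IPA CYP3A4 substrate 3uM final added for 3 h, then One-Glo; luminescence read. qHTS format.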
Assay [13] has the same target. Description: Human pregnane X receptor (PXR) activation by small molecules, qHTS assay (AID 1346985). Note: nearly all actives have a fitted effect of over 40% in size. The gist of the method:
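DPX-2 cells (HepG2 co-transfected with a PXR response element and a CYP3A4-promoter luciferase construct) were seeded at 2,000 per well, rested 5 hr at 37C, then exposed to DMSO-dissolved compounds for 24 hr. Activation was read as luciferase luminescence.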

Assay [14] is described as follows: Caspase-3/7 induction in CHO-K1 cells by small molecules, qHTS cell viability counter screen (AID 1346979). Note: nearly all actives have a fitted effect of over 35% in size. The gist of the method:
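Following a 5hr settling period, CHO-K1 cells at 1,500 per well received DMSO-dissolved compounds. Cell viability was quantified 16hr later by CellTiter-Fluor fluorescence, measured after 1hr with reagent at 37C.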

The target in assay [15] is Nuclear receptor subfamily 1 group I member 2 (Rattus norvegicus) (UniProt Q9R1A7). Description: Rat pregnane X receptor (rPXR) activation by small molecules, qHTS assay (AID 1346983). Note: nearly all actives have a fitted effect of over 20% in size. The following applies: rPXR luciferase reporter cells, One-Glo luminescence, 24 h; max activation: active compounds read high. The essentials:
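Luminescent readout (One-Glo luciferase, 30 min room temperature) followed 24 hr compound treatment at 37 C of rPXR cells plated 2,000 per well and preincubated 5hr; qHTS format with compounds delivered in DMSO.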

A number with no mark means an inactive call. Results filed as inconclusive are left out. Activity calls are given as the source filed them. Calls come from the whole dose curve; as a rule, active = well fitted curve in the direction sought with a large enough effect in the repeat runs; inconclusive = weak or mixed curves; inactive = no such curve, though single readings can be large; an effect the other way counts as inactive or inconclusive.
% is set by controls: 0 for no effect and ±100 for the full control effect.

Sequence of Voltage-gated inwardly rectifying potassium channel KCNH2 (Homo sapiens) (Q12809 whole entry, looked up): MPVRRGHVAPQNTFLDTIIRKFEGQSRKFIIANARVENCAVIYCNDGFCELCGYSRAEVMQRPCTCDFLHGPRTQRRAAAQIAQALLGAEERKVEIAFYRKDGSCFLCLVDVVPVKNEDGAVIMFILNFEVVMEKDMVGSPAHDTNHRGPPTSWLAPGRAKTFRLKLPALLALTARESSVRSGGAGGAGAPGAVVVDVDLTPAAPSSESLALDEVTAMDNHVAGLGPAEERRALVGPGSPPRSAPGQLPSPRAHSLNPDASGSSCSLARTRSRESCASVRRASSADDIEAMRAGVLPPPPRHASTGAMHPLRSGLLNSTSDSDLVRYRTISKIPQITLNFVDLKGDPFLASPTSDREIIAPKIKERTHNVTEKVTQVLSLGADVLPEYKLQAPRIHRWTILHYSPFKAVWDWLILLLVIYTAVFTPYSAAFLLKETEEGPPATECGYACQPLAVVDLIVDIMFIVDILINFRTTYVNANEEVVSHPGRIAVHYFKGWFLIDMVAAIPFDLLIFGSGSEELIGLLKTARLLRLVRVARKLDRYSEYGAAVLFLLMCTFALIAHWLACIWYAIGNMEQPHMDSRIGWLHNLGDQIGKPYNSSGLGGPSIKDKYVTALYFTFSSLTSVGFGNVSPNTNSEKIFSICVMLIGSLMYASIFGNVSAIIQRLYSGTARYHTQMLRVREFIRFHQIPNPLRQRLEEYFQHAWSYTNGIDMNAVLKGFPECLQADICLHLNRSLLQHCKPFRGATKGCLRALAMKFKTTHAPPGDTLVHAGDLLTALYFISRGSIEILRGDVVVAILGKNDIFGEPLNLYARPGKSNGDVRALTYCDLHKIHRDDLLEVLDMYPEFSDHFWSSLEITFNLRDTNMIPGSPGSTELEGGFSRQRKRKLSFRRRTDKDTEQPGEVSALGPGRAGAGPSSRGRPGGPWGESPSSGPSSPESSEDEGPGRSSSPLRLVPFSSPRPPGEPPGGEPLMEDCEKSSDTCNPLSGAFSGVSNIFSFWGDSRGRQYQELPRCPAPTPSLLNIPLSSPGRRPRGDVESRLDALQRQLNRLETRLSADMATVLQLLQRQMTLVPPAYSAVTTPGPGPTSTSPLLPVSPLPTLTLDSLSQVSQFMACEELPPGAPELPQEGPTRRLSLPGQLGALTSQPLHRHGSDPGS
Sequence of Cytochrome P450 3A4 (Homo sapiens) (P08684 whole entry, looked up): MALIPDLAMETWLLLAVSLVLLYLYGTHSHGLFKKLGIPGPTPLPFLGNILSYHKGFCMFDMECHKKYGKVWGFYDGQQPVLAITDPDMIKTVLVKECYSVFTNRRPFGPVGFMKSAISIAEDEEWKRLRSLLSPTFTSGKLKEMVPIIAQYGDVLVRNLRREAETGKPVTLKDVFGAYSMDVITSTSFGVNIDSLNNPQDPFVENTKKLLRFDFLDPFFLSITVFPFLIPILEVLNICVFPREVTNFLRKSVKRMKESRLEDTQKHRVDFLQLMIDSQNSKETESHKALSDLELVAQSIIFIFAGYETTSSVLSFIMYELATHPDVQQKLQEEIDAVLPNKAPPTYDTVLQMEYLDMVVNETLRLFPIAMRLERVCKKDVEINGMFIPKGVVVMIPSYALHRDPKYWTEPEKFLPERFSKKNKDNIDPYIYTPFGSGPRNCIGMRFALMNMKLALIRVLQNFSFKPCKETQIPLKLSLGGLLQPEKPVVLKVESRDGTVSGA
Sequence of Cytochrome P450 2D6 (Homo sapiens) (P10635 whole entry, looked up): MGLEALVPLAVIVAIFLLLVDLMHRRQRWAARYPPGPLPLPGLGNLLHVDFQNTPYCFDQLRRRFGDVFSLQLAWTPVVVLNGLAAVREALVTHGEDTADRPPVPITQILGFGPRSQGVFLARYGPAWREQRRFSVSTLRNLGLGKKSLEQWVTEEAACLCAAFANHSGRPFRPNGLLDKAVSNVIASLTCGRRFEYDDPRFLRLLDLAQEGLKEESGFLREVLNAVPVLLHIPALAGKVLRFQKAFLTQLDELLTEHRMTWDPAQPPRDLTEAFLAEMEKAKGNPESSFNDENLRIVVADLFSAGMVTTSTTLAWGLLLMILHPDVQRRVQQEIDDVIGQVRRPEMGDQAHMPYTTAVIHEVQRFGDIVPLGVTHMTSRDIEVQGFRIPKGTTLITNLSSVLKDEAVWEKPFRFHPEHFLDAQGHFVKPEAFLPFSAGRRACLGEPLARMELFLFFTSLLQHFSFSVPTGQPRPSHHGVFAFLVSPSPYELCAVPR
Sequence of Cytochrome P450 2C19 (Homo sapiens) (P33261 whole entry, looked up): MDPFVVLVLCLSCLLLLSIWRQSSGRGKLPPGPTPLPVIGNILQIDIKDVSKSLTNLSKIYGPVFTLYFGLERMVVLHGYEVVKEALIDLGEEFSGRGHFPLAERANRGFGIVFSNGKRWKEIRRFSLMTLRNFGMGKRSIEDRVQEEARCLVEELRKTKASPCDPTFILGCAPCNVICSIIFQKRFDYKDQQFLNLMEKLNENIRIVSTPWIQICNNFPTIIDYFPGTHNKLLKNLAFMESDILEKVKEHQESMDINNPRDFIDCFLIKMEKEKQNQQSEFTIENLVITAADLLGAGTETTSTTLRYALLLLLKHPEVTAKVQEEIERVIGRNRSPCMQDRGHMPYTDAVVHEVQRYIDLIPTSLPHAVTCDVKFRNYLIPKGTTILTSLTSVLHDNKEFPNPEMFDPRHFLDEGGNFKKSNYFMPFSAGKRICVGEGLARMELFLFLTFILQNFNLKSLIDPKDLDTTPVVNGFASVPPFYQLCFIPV
Sequence of Cytochrome P450 2C9 (Homo sapiens) (P11712 whole entry, looked up): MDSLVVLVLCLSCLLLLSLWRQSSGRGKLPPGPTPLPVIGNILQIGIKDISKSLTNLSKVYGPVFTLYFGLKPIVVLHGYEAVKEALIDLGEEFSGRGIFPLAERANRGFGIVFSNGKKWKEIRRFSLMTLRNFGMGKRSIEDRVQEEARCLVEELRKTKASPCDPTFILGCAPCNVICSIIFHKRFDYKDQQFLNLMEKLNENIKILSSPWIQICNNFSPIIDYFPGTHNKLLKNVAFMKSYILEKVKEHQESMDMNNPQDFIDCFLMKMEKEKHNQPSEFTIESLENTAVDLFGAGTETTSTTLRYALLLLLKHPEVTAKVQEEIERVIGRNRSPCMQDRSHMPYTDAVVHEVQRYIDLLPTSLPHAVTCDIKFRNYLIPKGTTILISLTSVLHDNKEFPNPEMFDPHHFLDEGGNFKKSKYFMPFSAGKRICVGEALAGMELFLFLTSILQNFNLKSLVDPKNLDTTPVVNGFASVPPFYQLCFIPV
Sequence of Nuclear receptor subfamily 1 group I member 2 (Rattus norvegicus) (Q9R1A7 whole entry, looked up): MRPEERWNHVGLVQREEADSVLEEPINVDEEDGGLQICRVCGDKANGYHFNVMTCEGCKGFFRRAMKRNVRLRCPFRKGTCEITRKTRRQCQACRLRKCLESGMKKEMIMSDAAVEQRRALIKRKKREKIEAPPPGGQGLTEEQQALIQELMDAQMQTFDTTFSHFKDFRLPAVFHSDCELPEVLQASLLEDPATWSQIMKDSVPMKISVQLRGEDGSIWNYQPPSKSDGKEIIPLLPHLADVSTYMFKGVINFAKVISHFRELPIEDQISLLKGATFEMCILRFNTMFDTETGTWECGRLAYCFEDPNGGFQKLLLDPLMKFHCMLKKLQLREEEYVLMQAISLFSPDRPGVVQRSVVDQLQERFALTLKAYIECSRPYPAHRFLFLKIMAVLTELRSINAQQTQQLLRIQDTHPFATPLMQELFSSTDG

For `O=C(CCOCCOCCOCCOCCC(=O)Nc1c(I)cc(I)c(C(=O)O)c1I)Nc1c(I)cc(I)c(C(=O)O)c1I`, the Potency result in [1], in [4], in [5], in [6], in [7] and in assay [8] was “inactive” in each case. Besides, in [9], the Potency entry is “inactive”. In addition, the compound was classed as inactive in assay [2] and in [3].
In the case of `CCCCCCCCCCCCCCCCCCOCC(O)CO` (configuration not stated), the Potency result in assay [1], in [11], in [12], in assay [13], in assay [4] and in assay [5] was “inactive” each time. The Potency result in assay [6] and in assay [8] was “inactive” each time. Moreover, the call in assay [2], in assay [10] and in assay [3] was inactive.
Take `CCCC(C)CO` (configuration not stated): the Potency entry in assay [1], in assay [11], in [5] and in [6] was “inactive” throughout. The outcome in assay [2], in assay [10] and in [3] was inactive. For the same compound, the Potency in [4] is 79.7 µM (active); in assay [7] it was 35.6 µM (active).
Consider `O=C(O)c1ccccc1S`, for which the Potency result in assay [1], in assay [11], in assay [5], in assay [7], in [8] and in assay [9] was “inactive” throughout. Also, the outcome in assay [2], in assay [10] and in assay [3] was inactive.
For the compound `C/C=C1\C(=O)C[C@H]2[C@@H]3CCC4=CC(=O)CC[C@]4(C)[C@H]3CC[C@]12C`, the Potency entry in assay [1], in assay [4] and in assay [7] was “inactive” in each case. Also, the compound was called inactive in [2], in assay [10] and in assay [3]. Moreover, the Potency in [6] was 15.6 µM (active).
`C=C(C)[C@H]1CC=C(C)CC1`: the Potency result in assay [1], in assay [5], in [6] and in assay [9] was “inactive” throughout. Besides, the result in assay [2], in assay [10] and in assay [3] was inactive. Also, in [4], the Potency is 35.6 µM (active).
For `CC(C)(C)CC(C)(C)N`, the Potency entry in assay [1], in assay [4], in assay [6] and in [8] was “inactive” each time. Besides, the result in assay [2], in assay [10] and in [3] was inactive. Besides, the Potency in [7] is 30.8 µM (active).
As for `COc1cc(CCC(C)=O)ccc1O`, the outcome in assay [2], in assay [10] and in assay [3] was inactive. The Potency entry in assay [14], in assay [11], in assay [4], in assay [5], in [6] and in [9] was “inactive” in each case.
On to `CCCCCOC(=O)Nc1nc(=O)n([C@@H]2O[C@H](C)[C@@H](O)[C@H]2O)cc1F`, for which the Potency result in [1], in assay [11], in [12], in assay [13], in assay [4] and in assay [5] was “inactive” each time. Further, the Potency result in [6], in assay [7] and in assay [9] was “inactive” in each case. Moreover, the call in [2] and in assay [3] was inactive. The max activation in [15] was -1.91%.
